Experimental data: PubChem BioAssay AID624125 (The Scripps Research Institute Molecular Screening Center, 2012)
Where “and” joins values, the source holds several entries; their conditions need not be identical. Equal values may be shown once. Among all 360,000 compounds or so, about 2,600 (0.72%) were called active. For the sample, actives were picked, then their nearest neighbours and some compounds at random. A number with no mark means an inactive call.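 Rule for the calls: active = inhibition above its plate's cutoff, the mean inhibition of sample wells plus 3 SD (cut at about 27% in these data); inactive = the rest.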

Each compound was assayed against Muscarinic acetylcholine receptor M4 (Homo sapiens) (UniProt P08173) (assay: CHRM4 blockers of acetylcholine calcium response – CHO cells, Fluo-8 calcium fluorescence, primary screen (AID 624125;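 note: 0% = acetylcholine EC80 with DMSO and 100% = DMSO without agonist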)). Conditions: CHO-hM4 cells, ACh EC80, Fluo-8 calcium fluorescence; at 3 µM; active compounds read high.
Chain of Muscarinic acetylcholine receptor M4 (Homo sapiens) (P08173 whole entry, looked up): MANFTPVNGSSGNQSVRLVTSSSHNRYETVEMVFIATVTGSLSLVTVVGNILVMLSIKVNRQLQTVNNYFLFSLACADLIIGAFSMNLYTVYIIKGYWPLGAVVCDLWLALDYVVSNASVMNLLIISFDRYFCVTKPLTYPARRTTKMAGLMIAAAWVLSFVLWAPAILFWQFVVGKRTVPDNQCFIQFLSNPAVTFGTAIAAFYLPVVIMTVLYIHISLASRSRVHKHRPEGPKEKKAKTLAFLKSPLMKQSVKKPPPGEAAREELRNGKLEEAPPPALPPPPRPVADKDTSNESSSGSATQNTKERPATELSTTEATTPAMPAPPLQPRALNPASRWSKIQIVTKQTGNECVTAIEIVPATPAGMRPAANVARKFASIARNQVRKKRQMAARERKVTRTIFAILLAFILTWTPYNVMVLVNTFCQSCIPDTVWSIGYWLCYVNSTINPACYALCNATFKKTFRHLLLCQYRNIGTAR

SMILES	inhibition
C=CCSc1nc(N)cc(=O)[nH]1	4.39%
CSc1ccc(S(=O)(=O)N2CCC(C(=O)NCc3ccncc3)CC2)cc1	-10.4%
COc1ccc(NS(=O)(=O)c2ccc(N3CCOCC3)c(NC(=O)c3ccccc3Br)c2)cc1	-9.67%
Cc1cc([N+](=O)[O-])c(=O)[nH]c1C	3.71%
COc1cc(NC(=O)COC(=O)CSc2ccc3ccccc3c2)c(C)cc1[N+](=O)[O-]	-8.64%
COc1ccc(N2CCN(C(=O)c3cn(C)c4ccc(S(=O)(=O)N5CCOCC5)cc4c3=O)CC2)cc1	-12.4%
CCCCN(CC(=O)Nc1cccc(S(=O)(=O)N2CCCC2)c1)Cc1nc2ccccc2c(=O)[nH]1	15.9%
CC(C)(C)Nc1c(-c2cccs2)nc2ccccn12	6.54%
CCN(CC)CCOC(=O)c1ccc(NC(=O)CNC(=O)c2ccccc2)cc1	-1.05%
Cc1ccc(OC(=O)c2c(C)nn(-c3ccccc3)c2C)cc1	-5.29%
CN(C)CCCNC(=O)c1cc(C(=O)Cc2ccc(Cl)cc2)c[nH]1	-5.01%
COc1ccc(C(CNCC(=O)Nc2ccccc2F)N(C)C)cc1 (stereo unspecified)	-5.27%
c1ccc2c(c1)OC1OC2Oc2ccccc21	-7.83%
Cc1cc(NS(=O)(=O)c2ccc(NC(=S)NC(=O)c3ccc(F)cc3Cl)cc2)no1	9.04%
Cc1c(C(=O)NC2CCCCC2)oc2ccccc12	-11.4%
O=C(CN1C(=O)/C(=C\c2ccc(C(F)(F)F)cc2)Sc2ccccc21)NCc1ccco1	14.8%
Cn1c(-c2ccc(C(=O)c3ccccc3)s2)nc2ccccc21	1.58%
COc1cccc(C(=O)NNS(=O)(=O)c2ccc(F)cc2)c1	9.85%
CC(C)Cc1cc(C(=O)NCCc2ccccc2)no1	101% (active)
CCCCCCCCCCOC(=O)Cn1c(COc2cccc(OC)c2)[n+](C)c2ccccc21	36% (active)
CCCCN1C(=O)/C(=C2/C=CC=CN2C)SC1=S	28.7% (active)

SMILES	inhibition
C#C[C@]1(O)CC[C@H]2[C@@H]3CCC4=CC(=O)CC[C@@H]4[C@H]3CC[C@@]21CC	-4.91% and 3.68%
Clc1ccc(-c2nnc(-c3ccccc3)nc2N2CCSCC2)cc1	-4.43%
Cc1ccc(NC(=O)C(C)OC(=O)Cc2c[nH]c3ccccc23)cc1S(=O)(=O)N1CCOCC1 (stereo unspecified)	-17.2%
CCCC[C@@H]1CN=C(N)N1CCc1cc(C(F)(F)F)cc(C(F)(F)F)c1	31.9% (active)
Nc1nc(NCc2ccccc2)n(-c2ccccc2)n1	-15.7%
COc1ccc(OC)c(/C=N/NC(=O)c2ccc[n+](CC(=O)c3ccccc3)c2)c1	-5.54%
COc1cccc(-c2noc(C3CCCN(C(=O)c4ccc(F)cc4)C3)n2)c1 (stereo unspecified)	-18%
CCOc1ccc(NS(=O)(=O)c2ccc(C(=O)NCC(c3ccccc3OC)N3CCCC3)cc2)cc1 (stereo unspecified)	40.8% (active)
O=C(CNS(=O)(=O)c1ccc(Br)s1)NCc1ccc2c(c1)OCO2	1.5%
CCc1ccc(/C=N/NC(=O)c2nnn(-c3nonc3N)c2CN2CCc3ccccc32)cc1	6.06%
COc1ccc(NC(=O)N(C)C[C@H]2Oc3ccc(NC(=O)C4CC4)cc3C(=O)N([C@H](C)CO)C[C@@H]2C)cc1	-10%
COC(=O)c1ccc2nc(-c3cccc(Br)c3)c(Cc3ccc(OC)cc3C)n2c1	1.2%
Cc1sc2ncnc(N3CCC(C(=O)NNC(=O)c4ccc(F)cc4)CC3)c2c1C	-17.4%
O=C(Nn1cnc2ccccc2c1=O)c1ccc(F)cc1Cl	0.01%
Cc1nn(Cc2ccccc2)c(C)c1CNC(=O)c1ccc(F)c(S(=O)(=O)N2CCOCC2)c1	-8.04%
COc1ccccc1CNC(=O)c1ccc(Cl)c(S(=O)(=O)N2CCCC2)c1	-5.41%
COc1ccc(-c2cn(-c3ccc(C)cc3)c(=O)n2CC(=O)Nc2ccc(OC)c(OC)c2)cc1	4.43%
O=C1c2ccccc2C(=O)N1CCC(c1ccccc1)c1ccco1 (stereo unspecified)	35.6% (active)
COC(=O)[C@]12CCCCC=C1N(Cc1ccccc1)C(=O)[C@H](CC(=O)NCc1ccc(C)o1)C2	-11.9%
CCc1nc2c(OCc3ccc(C(F)(F)F)cc3)cccn2c1N(C)C(=O)CC(C)C	3.96%
CCC(=O)c1ccc(OCC(=O)N(CC)CC2COc3ccccc3O2)cc1 (stereo unspecified)	-18.3%

SMILES	inhibition
Cc1sc2c(c1C)c(=O)n(-c1ccccc1)c(=O)n2CC(=O)NCC1CCCO1 (stereo unspecified)	27.2% (active)
CCCS(=O)(=O)Nc1ccc(-c2cn3c(n2)SCC3)cc1	4.45%
O=C1CC[C@@H](C(=O)N2CSC[C@@H]2C(=O)Nc2ccc(C(F)(F)F)cc2)N1	-9.06%
O=C(Cc1ccc(-n2c(=O)[nH]c3ccccc3c2=O)cc1)N1CCN(c2cccc(Cl)c2)CC1	-5%
COc1ccc(CN2CCCC(C(=O)N3CCCCC3)C2)cc1 (stereo unspecified)	1.76%
O=C(Nc1ccc(Cl)c(C(F)(F)F)c1)C1Cc2c(-c3ccccc3Oc3ccccc3)ccnc2O1 (stereo unspecified)	6.27%
CS(=O)(=O)N1CCN(CC(=O)NC2CCCC2)CC1	1.25%
CC(C)(C)NC(=O)/C(=C/c1cccnc1)NC(=O)c1ccco1	-1.31%
COc1cc(/C=C2/SC(=S)N(Cc3ccccc3)C2=O)cc(OC)c1O	34.3% (active)
C/C(=N\NS(=O)(=O)c1ccc(Cl)cc1)c1ccc(NC(=O)c2ccco2)cc1	7.91%
COc1ccc(C(C#N)N2N=C(C)CC2(C)C)cc1 (stereo unspecified)	-4.9%
Cc1ccc(S(=O)(=O)/N=C2\C=C(NS(=O)(=O)c3ccc(C)cc3)C(=O)c3ccccc32)cc1	4.16%
O=C(CN1CCN(Cc2ccccc2)CC1)Nc1ccc(F)c(F)c1	13%
CCc1nc2c(OCCOc3ccc(F)cc3)cccn2c1N(C)C(=O)c1ccccc1F	1.61%
O=C(CSc1ccc(-c2ccc(-n3cccn3)cc2)nn1)Nc1ccc([N+](=O)[O-])cc1	101% (active)
CC(C)c1ccc(OCC(O)Cn2cnc3ccccc32)cc1 (stereo unspecified)	32% (active)
COc1cccc(CC2(CO)CCN(Cc3cnc(-c4cccc(C)c4)nc3)CC2)c1	0.77%
CC1CCN(C(=O)c2ccc(S(=O)(=O)Cc3cc(F)ccc3F)c([N+](=O)[O-])c2)CC1	-7.53%
CCCCN1C(N)=NC[C@@H]1CC1CCCCC1	-1.98%
